A selection: hits, their analogues and other compounds. The true share with any hit is near 1.1%.
Vaccinia mCherry: vaccinia inhibition (mCherry reporter); Vaccinia virus mCherry reporter infection, fluorescence; Potency, µM (doses to about 36.5 µM), most hits filed as inhibitors; 310,000 compounds, 0.63% hits; calls by dose curve; tested in A549 cells; also: nearly all actives have a fitted effect of over 35% in size
VACV Venus inh: vaccinia inhibition (Venus reporter); Vaccinia virus Venus reporter expression, fluorescence; AID 720580; Potency, µM (titrated, usually from 36.5 µM), actives largely listed as inhibitors; 330,000 compounds, 0.46% hits; calls by dose curve; tested in A549 cells; also: nearly all actives have a fitted effect of over 30% in size
AmpC inh no detg: AmpC beta-lactamase inhibition without detergent. AID 485341. Potency, µM (doses to about 57.1 µM), hits mostly inhibitors. AmpC nitrocefin hydrolysis, absorbance 480 nm, 0.0001% Triton. 330,000 compounds, 0.52% hits; also: nearly all actives have a fitted effect of over 20% in size
Target sequence (P00811 whole entry, looked up): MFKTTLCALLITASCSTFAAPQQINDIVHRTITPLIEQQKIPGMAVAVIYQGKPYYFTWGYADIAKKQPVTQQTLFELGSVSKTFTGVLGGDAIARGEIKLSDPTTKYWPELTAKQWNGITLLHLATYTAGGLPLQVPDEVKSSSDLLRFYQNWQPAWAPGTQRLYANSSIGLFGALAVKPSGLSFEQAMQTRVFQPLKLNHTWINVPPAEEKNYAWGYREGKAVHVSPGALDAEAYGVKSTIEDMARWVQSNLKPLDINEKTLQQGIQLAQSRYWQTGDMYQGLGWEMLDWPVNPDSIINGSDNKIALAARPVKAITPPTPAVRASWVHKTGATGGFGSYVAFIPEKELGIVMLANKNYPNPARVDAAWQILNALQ
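20 mM phosphate pH 7.0 + 0.01% (detergent screen) or 0.0001% Triton X-100; 5.3 nM AmpC reagent; cpd preinc 15 min RT; nitrocefin (800 uM stock) to start; A480 q20 s × 4 min; Activity was normalised to no-enzyme and no-compound control wells.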
AmpC inh detg: inhibitors of E. coli AmpC beta-lactamase with detergent; P00811; AmpC hydrolysis of nitrocefin, absorbance 480 nm, 0.01% Triton; Potency, µM (top dose mostly 114 µM), hits mostly inhibitors; 370,000 compounds, 0.041% hits; also: nearly all actives have a fitted effect of over 25% in size
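AmpC (5.3 nM in the dispensed reagent) in 20 mM phosphate pH 7.0 with 0.01% (detergent screen) or 0.0001% Triton X-100 was preincubated with compounds for 15 min at room temperature. Nitrocefin was then added from an 800 uM solution, and hydrolysis was followed at 480 nm.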
Hits are given with their value; . = inactive; ? = inconclusive; / = no result shown; [ ] = another dose, or the depositor's remark. Unless noted, calls follow the shape of the dose curve; as a rule, active = well fitted curve in the direction sought with a large enough effect; inconclusive = small, poorly fitted or top-dose-only effect, or another doubt; inactive = no such curve, though single readings can be large; an effect the other way counts as inactive or inconclusive.

SMILES | Vaccinia mCherry | VACV Venus inh | AmpC inh no detg | AmpC inh detg
Cc1ccc(N2C(=O)CC(Nc3ccc(Cl)c(S(=O)(=O)N(C)C)c3)C2=O)c(C)c1 (stereo not drawn) | / | / | 28µM | .
CC1CCC(C(C)C)C(OCC(O)CNC(C)(C)C)C1 (stereo not drawn) | . | . | . | .
COCc1c(C(=O)NCC2CCCN(C)C2)cnn1-c1ncc2c(n1)-c1ccccc1CCC2 (stereo not drawn) | . | . | / | /
Cc1ccc(C(C)C)c(OCC(O)CN2CCc3ccccc3C2)c1 (stereo not drawn) | 10µM | ? | . | .
CCNC(=O)CSc1nnc(-c2cccc(S(=O)(=O)N3CCOCC3)c2)o1 | 11.2µM | ? | . | .
O=S(=O)(N(Cc1ccccc1)[C@@H](CO)Cc1ccccc1)N(Cc1ccccc1)[C@@H](CO)Cc1ccccc1 | . | . | . | /
C/C(=C\c1ccco1)CN1CCOc2ccc(C(C)(O)COc3ccccc3)cc2C1 (stereo not drawn) | . | . | / | /
CCCc1nc2cccnc2n1C1CCN(C(=O)CC2NC(=O)c3ccccc32)CC1 (stereo not drawn) | . | . | / | /
COc1ccc(-c2nnnn2CCc2ccccc2)cc1 | . | . | 0.2µM | .
NC1=NC[C@H](Cc2ccc(O)cc2)N1CCc1cc(C(F)(F)F)cc(C(F)(F)F)c1 | . | . | . | .
CCOC(=O)c1c(NC(=O)C(C)OC(=O)c2ccc(NC(=O)CC#N)cc2)sc2c1CCCC2 (stereo not drawn) | . | . | 28.2µM | .
CSc1ncccc1C(=O)N1CCc2nnc(C(NC(=O)c3ccoc3)C(C)C)n2CC1 (stereo not drawn) | . | . | / | /
CC(C)(C)c1ccc(-n2nc(C(N)=O)c(O)cc2=O)cc1 | . | . | . | .
Cc1c(C(=O)NCC2(c3ccccc3)CCOCC2)cnn1-c1nccc(-c2ccco2)n1 | . | . | / | /
O=C(Nc1ccc(-c2cn3ccccc3n2)cc1)c1cccs1 | . | . | 28µM | .
O=C(Nc1ccc(-c2csc(Nc3ccc(Cl)cc3)n2)cc1)c1cccc(C(F)(F)F)c1 | ? | ? | ? | .
O=[N+]([O-])c1cccc(-c2nc(-c3cccs3)c(-c3cccs3)[nH]2)c1 | . | ? | . | .
COc1ccccc1-n1cc(CN2CCOc3ccc(CN4C[C@@H](C)O[C@@H](C)C4)cc3C2)cn1 | . | . | / | /
CC(C)n1cnc2c(Nc3ccc(C(=O)O)cc3)nc(Cl)nc21 | . | . | . | .
Nc1nc(Nc2ccccc2)sc1C(=O)c1ccccc1 | ? | 28.2µM | . | .
CCOC(=O)N1CCC(Nc2cc(C)nc3c(-c4ccccc4OC)c(C)nn23)CC1 | ? | ? | 28µM | .
Cc1nc2sccn2c1CN1CCOc2ccc(CN3C[C@@H](C)O[C@@H](C)C3)cc2C1 | . | . | / | /
C[C@]12CC[C@H](O)C[C@H]1CC[C@@H]1[C@@H]2CC[C@]2(C)[C@@H](C3=CC(=O)OC3)CC[C@]12O | ? | 1.1µM | . | .
CN(C)CCNC(=O)c1cc2c(s1)-c1ccc(Cl)cc1SC2 | ? | 3.5µM | . | .
Cc1ncc(Cc2ccccc2)c(C2CCN(S(=O)(=O)C[C@]34CC[C@H](CC3=O)C4(C)C)CC2)n1 | . | . | / | /
SMILES | Vaccinia mCherry | VACV Venus inh | AmpC inh no detg | AmpC inh detg
O=C1NC(=Nc2ccccc2)S/C1=C\C=C\c1ccco1 | . | . | 14µM | .
C[C@@H]1CN([C@H](C)CO)C(=O)c2cc(NS(=O)(=O)c3ccc(F)cc3)ccc2O[C@@H]1CN(C)Cc1ccc(Cl)c(Cl)c1 | ? | 10µM | . | /
CC(C)(C)c1ccc(-n2nc(C#N)c(Cl)cc2=O)cc1 | ? | 10µM | . | .
O=C1C(Nc2ccccc2)=C(N2CCCCC2)C(=O)c2ccccc21 | .[1.46 µM] | ? | . | .
Cc1ccc2nccc(/C=C/c3ccc(N(C)C)cc3)c2c1 | . | . | / | /
COc1ccccc1-c1ccc(/C=C2/C=C(CC(C)C)OC2=O)o1 | . | . | ? | .
COc1ccc(C[C@H]2CN3C(=NC[C@H]3Cc3ccccc3)N2CCNC(=O)CCC2CCCCC2)cc1 | 11µM | ? | . | .
COc1cc(=O)n2c(c1C(=O)NC(C)c1ccco1)CCN(C(=O)c1ccnc(Cl)c1)CC2 (stereo not drawn) | . | . | / | /
S=c1nc[nH]c2c1ncn2C1CCCO1 (stereo not drawn) | 11µM | ? | . | .
COc1ccc(NC(=O)CNS(=O)(=O)c2ccccc2)cc1Cl | . | . | 0.631µM | .
O=c1[nH]c(=O)n(C2CC(O)C(CO)O2)cc1C(F)(F)F (stereo not drawn) | 2µM | . | / | /
CC12CC[C@H]3[C@@H](CCC4(O)C[C@H](O)CCC34/C=N/NC(=O)c3ccccc3[N+](=O)[O-])C1(O)CCC2C1=CC(=O)OC1 (stereo partly drawn) | ? | 10µM | . | .
CC(C)C[C@H](NC(=O)c1nc[nH]c1C(=O)N[C@@H](CC(C)C)C(=O)OC(C)(C)C)C(=O)OC(C)(C)C | ? | 10µM | . | .
FC(F)(F)c1ccc(Cl)c(-n2c(-c3ccco3)n[nH]c2=S)c1 | / | / | . | .
Cc1ccc2oc3c(c(=O)c2c1)C(c1ccccc1F)N(c1ccccn1)C3=O (stereo not drawn) | . | . | / | .
Cc1[nH]c2ccccc2c1/C=N/NC(=O)C1CC1(c1ccccc1)c1ccccc1 (stereo not drawn) | ? | 11µM | 11µM | .
O=C(O)c1cc(O)c2c(c1)[C@@H]([C@H]1c3cc(C(=O)O)cc(O)c3C(=O)c3c(O[C@@H]4O[C@H](CO)[C@@H](O)[C@H](O)[C@H]4O)cccc31)c1cccc(O[C@@H]3O[C@H](CO)[C@@H](O)[C@H](O)[C@H]3O)c1C2=O | ? | . | 1.3µM | /
COc1ccc(/C(C)=N/NC(=O)c2cccc(S(=O)(=O)N3CCCC3)c2)c(O)c1 | 5.62µM | ? | . | .
O=C1CCC/C(=N/NC(=O)c2cc(NS(=O)(=O)c3cccs3)cc(NS(=O)(=O)c3cccs3)c2)C1 | / | / | 11µM | .
Cc1nc(C(F)(F)F)c(C(=O)N/N=C(\N)c2ccccn2)s1 | 2.5µM | ? | . | .
Nc1cc(-c2ccc(Cl)cc2)nn1S(=O)(=O)c1cccc2nsnc12 | ? | ? | 22µM | .
CCN(CC)c1ccc(/C=N/NC(=O)CNC(=O)C2COc3ccccc3O2)c(O)c1 (stereo not drawn) | 2.8µM | ? | . | .
CCNc1ccc(/C=C2\C=Cc3ccccc32)cc1 | . | . | / | /
CC(=NNC(=S)N1CCN(c2ccccn2)CC1)c1nccs1 | 2.8µM | ? | / | /
COc1ccc(/C=C/C(=O)N2CCc3c(cnc(C)c3CNS(=O)(=O)c3cccs3)C2)cc1 | . | . | / | /
C[C@]12CC[C@H](O)C[C@@H]1CC[C@@H]1[C@@H]2CC[C@]2(C)C(=O)CC[C@@H]12 | . | . | . | .
COCC(=O)Nc1cc(C(=O)N[C@H]2CCCCNC2=O)c2c(c1)nc(-c1ccncc1)n2C | . | . | / | /

Source: PubChem BioAssay
